The record followed here is article PMC5540273 (PLoS ONE, 2017).

Among the test systems are PRKD3; PRKG1; PRKG2; PRKX; PRP4; QSK; RAF1; RET; RIOK1; RIOK2; RIOK3; RIPK1; RIPK2; RIPK4; RIPK5; ROCK1; ROCK2; ROS1.
Settings in all cases: concentration: 1 μM, replicates: in singlicate; n = 1
In a further assay the test system is T1, PRKR.
T1 construct: gene EIF2AK2

For the next assay, the system named is T2, PYK2.
T2 construct: gene PTK2B
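Note: KINOMEscan kinase panel screen.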

In the case of `O=C(Nc1c(F)cccc1F)c1cc(C(=O)c2ccccc2F)c[nH]1` [GSK1326180], the “%Inh” value in the assay on PRKD3 is 0%; in the assay on PRKG1, 0%; in the assay on PRKG2, 0%; with PRKR it was 0%; in the assay on PRKX, 3%; in the assay on PRP4, 0%. For the same compound, the “%Inh” value is 6% in the assay on PYK2; 4% with QSK; 6% in the assay with RAF1; 4% in the assay on RET; 11% with RIOK1; 4% in the assay with RIOK2. The “%Inh” value with RIOK3 came to 6%; in the assay with RIPK1, 0%; with RIPK2, 0%; in the assay on RIPK4, 0%; with RIPK5, 0%; with ROCK1 it was 0%. For the same compound, the figures for the “%Inh” value with ROCK2 and in the assay with ROS1 were 9% and 0%, respectively.
`Cc1ccc(C)c(NC(=O)Nc2ccc(C)c(-c3ccc(C(=O)Nc4ccncc4)cc3)c2)c1` [GSK1398473]: the “%Inh” value in the assay on PRKD3 was determined as 38%; in the assay with PRKG1, 31%; with PRKG2, 0%; with PRKR, 14%; in the assay with PRKX, 20%; in the assay on PRP4, 0%. Further, the “%Inh” value with PYK2 was 0%; in the assay with QSK it was 8%; with RAF1, 89%; with RET, 23%; in the assay with RIOK1 it was 38%; in the assay on RIOK2, 48%. Also, the “%Inh” value in the assay on RIOK3 is on record as 0%; in the assay on RIPK1, 42%; in the assay with RIPK2, 8%; in the assay on RIPK4, 11%; in the assay on RIPK5, 7%; in the assay with ROCK1 it was 0%. Moreover, the “%Inh” value in the assay with ROCK2 and in the assay on ROS1 was 0% throughout.
As for `Cn1cc(-c2ccc3c(c2)CCN3C(=O)Cc2cc(F)cc(F)c2F)c2c(N)ncnc21` [GSK2634140], the “%Inh” value in the assay with PRKD3 is recorded as 0%; in the assay with PRKG1, 0%; in the assay on PRKG2, 0%; with PRKR, 2%; in the assay with PRKX, 16%; in the assay with PRP4 it was 21%. The “%Inh” value with PYK2 is 12%; with QSK it was 0%; in the assay on RAF1, 18%; with RET, 5%; with RIOK1, 39%; in the assay on RIOK2, 15%. In addition, the “%Inh” value worked out at 13% in the assay with RIOK3; 99.7% in the assay on RIPK1; 0% with RIPK2; 0% with RIPK4; 54% in the assay with RIPK5; 36% in the assay with ROCK1. For the same compound, the figures for the “%Inh” value in the assay on ROCK2 and with ROS1 were 30% and 34%, respectively.
As for `CN(C)CCOc1ccc(-c2cc(-c3ccc(Cl)c(O)c3)c(-c3ccncc3)[nH]2)cc1.Cl.Cl` [SB-684387], the “%Inh” value with PRKD3 is 15%; in the assay with PRKG1 it was 11%; in the assay with PRKG2, 80%; in the assay on PRKR, 11%; in the assay on PRKX, 17%; with PRP4 it was 15%. Also, the “%Inh” value is listed as 0% in the assay on PYK2; 3% with QSK; 88% with RAF1; 60% with RET; 0% in the assay with RIOK1; 32% in the assay with RIOK2. Further, the “%Inh” value with RIOK3 amounted to 0%; in the assay with RIPK1 it was 36%; in the assay on RIPK2, 88%; in the assay with RIPK4 it was 7%; in the assay on RIPK5, 13%; with ROCK1 it was 99.2%. In addition, the entries for the “%Inh” value in the assay with ROCK2 and with ROS1 were 98.9% and 10%, respectively.
As for `O=C(O)C(F)(F)F.O=c1[nH]ccc2nc(N[C@@H]3CCNC3)nc(Nc3ccc4c(c3)S(=O)(=O)CC4)c12` [GSK2181306], the “%Inh” value with PRKD3 was found to be 100%; in the assay on PRKG1, 56%; with PRKG2, 93.6%; in the assay with PRKR it was 91.1%; in the assay with PRKX, 89%; in the assay on PRP4 it was 67%. Moreover, the “%Inh” value came to 99.4% in the assay with PYK2; 31% in the assay on QSK; 0% with RAF1; 97.5% in the assay with RET; 98.9% in the assay on RIOK1; 60% with RIOK2. The “%Inh” value is given as 92.9% in the assay on RIOK3; 0% with RIPK1; 9% with RIPK2; 96% in the assay on RIPK4; 94.4% in the assay on RIPK5; 99.7% in the assay with ROCK1. The “%Inh” value with ROCK2 stood at 99.7%; in the assay with ROS1, 29%.
Take `Cc1ccc(O)cc1Nc1ccnc2cc(-c3ccc(CN4CCCCC4)o3)ccc12` [GW557777]: the “%Inh” value was found to be 95.1% in the assay with PRKD3; 0% in the assay with PRKG1; 0% with PRKG2; 1% with PRKR; 0% in the assay on PRKX; 0% in the assay with PRP4. The “%Inh” value was determined as 5% in the assay on PYK2; 41% in the assay with QSK; 7% in the assay with RAF1; 100% with RET; 16% in the assay with RIOK1; 0% with RIOK2. The “%Inh” value is 21% with RIOK3; 12% with RIPK1; 91% with RIPK2; 4% in the assay with RIPK4; 12% in the assay on RIPK5; 0% in the assay on ROCK1. In addition, the results for the “%Inh” value with ROCK2 and in the assay on ROS1 were 0% and 11%, respectively.
As to `COc1cc(Nc2nccc(N3CCC(NC(=O)Nc4ccc5c(c4)OCO5)C3)n2)cc(OC)c1OC` (centres unmarked) [GSK1379766], the “%Inh” value was determined as 0% with PRKD3; 0% in the assay with PRKG1; 0% in the assay with PRKG2; 0% with PRKR; 33% in the assay on PRKX; 50% in the assay with PRP4. For the same compound, the “%Inh” value in the assay with PYK2 is 15%; with QSK, 3%; in the assay on RAF1 it was 0%; in the assay with RET, 28%; in the assay on RIOK1, 79%; with RIOK2 it was 0%. In addition, the “%Inh” value is recorded as 81% with RIOK3; 0% in the assay on RIPK1; 19% in the assay with RIPK2; 62% in the assay with RIPK4; 0% in the assay with RIPK5; 25% in the assay with ROCK1. Moreover, the “%Inh” value in the assay with ROCK2 amounted to 44%; in the assay with ROS1, 36%.
On to `Cc1ccc(Nc2ccnc(Nc3ccc(C)c(F)c3)n2)cc1O.Cl` [GW582868], for which the “%Inh” value in the assay on PRKD3 turned out to be 0%; with PRKG1 it was 0%; in the assay with PRKG2, 0%; with PRKR, 0%; in the assay on PRKX, 0%; in the assay on PRP4 it was 27%. The “%Inh” value in the assay with PYK2 is given as 1%; in the assay on QSK it was 0%; in the assay on RAF1 it was 12%; with RET, 67%; in the assay on RIOK1 it was 19%; in the assay with RIOK2 it was 2%. The “%Inh” value with RIOK3 turned out to be 4%; in the assay on RIPK1, 1%; in the assay on RIPK2, 55%; in the assay on RIPK4, 13%; with RIPK5, 0%; in the assay on ROCK1, 22%. The figures for the “%Inh” value in the assay on ROCK2 and with ROS1 were 16% and 33%, respectively.
For `Cc1cccc(Nc2nc(NCCN)ncc2C(N)=O)c1` [GSK1292139], the “%Inh” value with PRKD3 was 100%; with PRKG1 it was 9%; in the assay on PRKG2 it was 0%; with PRKR, 3%; with PRKX, 35%; in the assay with PRP4, 41%. Also, the “%Inh” value with PYK2 was found to be 66%; in the assay on QSK, 20%; in the assay on RAF1, 3%; with RET it was 14%; with RIOK1, 89%; with RIOK2, 3%. Besides, the “%Inh” value with RIOK3 was 90.2%; in the assay with RIPK1, 20%; with RIPK2 it was 0%; in the assay on RIPK4, 81%; with RIPK5, 14%; in the assay on ROCK1, 82%. Moreover, the “%Inh” value in the assay on ROCK2 came out at 81%; in the assay on ROS1, 19%.
Consider `CN(c1ccc(NC(=O)N2CCN(CCCN3CCOCC3)CC2)cc1)c1ccnc(Nc2ccc(CS(C)(=O)=O)cc2)n1.Cl` [GW830899], for which the “%Inh” value came out at 0% in the assay with PRKD3; 0% in the assay with PRKG1; 100% in the assay with PRKG2; 0% in the assay on PRKR; 63% in the assay with PRKX; 0% in the assay on PRP4. Besides, the “%Inh” value with PYK2 is 16%; in the assay with QSK, 0%; in the assay on RAF1, 28%; in the assay on RET, 6%; with RIOK1, 80%; in the assay with RIOK2 it was 0%. Further, the “%Inh” value in the assay on RIOK3 is 82%; with RIPK1, 4%; in the assay on RIPK2 it was 17%; in the assay on RIPK4, 100%; in the assay on RIPK5, 0%; with ROCK1 it was 0%. Moreover, the “%Inh” value is recorded as 0% in the assay on ROCK2 and 5% in the assay on ROS1.
